Reference: PubChem BioAssay AID602198 (NMMLSC, 2012)
Results with a measured potency or affinity are listed apart.

assay: yeast V-ATPase proton pumping modulator potency, dose response, S. cerevisiae, pHLuorin, cherry pick 2 (AID 602198); details: pHLuorin vacuolar pH fluorescence; series mostly up to 33.1 µM; response (V-ATPase modulation): at the top concentration; call rule not given here

Response (V-ATPase modulation), inactive:
O=C(c1ccc([N+](=O)[O-])o1)N1CCN(c2nc3c(Cl)cccc3s2)CC1 25.8%
CC1=NOC(=O)/C1=C\c1ccccc1 29%
CC1(C)CC(=O)C(C(C2=C(O)CC(C)(C)CC2=O)c2cccs2)C(=O)C1 (centres undefined) 24%
COc1ccc2nc(N3CCN(C(=O)c4ccc([N+](=O)[O-])o4)CC3)sc2c1 16.6%
O=C1Oc2ccccc2C(=O)/C1=C/c1ccccc1O 38.5%
O=[N+]([O-])c1ccc2c(c1)-c1ccccc1C2=NO 104%
O=C(NC1CCCCC1)c1c(O)nc2sccn2c1=O -0.55%
Cc1ccc2oc(C(=O)N(C)Cc3ccc(C)o3)c(C)c2c1 11.7%
O=C(O)c1ccc(/C=N/N2CCN(C3c4ccccc4-c4ccccc43)CC2)cc1 36.4%
